Bioassay records: PubChem, Johns Hopkins Ion Channel Center
KCNQ2 enhance: KCNQ2 (rat) channel potentiation. CHO-K1 KCNQ2, FluxOR thallium flux fluorescence; active compounds read high. B-score at 10 µM. 0.54% of 310,000 active;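 active = fluorescence ratio B-score at least 3 SD of library B-scores, with initial fluorescence B-score within 3 of them, cut at about 5.3 in these data; same plate scores as AID 2156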;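 also: B-score of peak minus minimum over baseline fluorescence ratio after K+ and Tl+ stimulus; positive B-score means potentiation of KCNQ2 with more thallium influx and brighter signal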
KCNQ2 block: blocks the rat KCNQ2 potassium channel; CHO-K1 KCNQ2, FluxOR thallium flux, 20 min; active compounds read low; B-score at 10 µM; 1.1% of 310,000 active; AID 2156;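 active = fluorescence ratio B-score at most minus 3 library SDs, with starting brightness B-score within 2 library SDs, cut at about -5.5 in these data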
Kir21 conf inh: confirmation of mouse Kir2.1 potassium channel inhibitors. shares compounds with KCNQ2 enhance. Kir2.1-expressing cells, FluxOR thallium flux fluorescence; active compounds read low. Tl flux remaining, % of negative control (active compounds read low), % at 10 µM. 41% of 2,300 active;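 active = Primary-screen hit whose thallium flux fell at least 3 control SD below untreated wells in both duplicates, with normal baseline fluorescence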
HEK293 Tl flux: parental HEK293 activity in Kir2.1 inhibitor counter-screen; shares compounds with KCNQ2 enhance; parental HEK293 cells, FluxOR thallium flux fluorescence; 0% = unstimulated blank wells; FluxOR signal as % of negative control (100 = no effect), % at 10 µM; 19% of 2,300 active; AID 2105;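 active = dye signal at least 3 control SD above or below untreated wells in both duplicates, raw fluorescence within 3, either direction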;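 also: percent is based on the flux ratio of peak minus minimum fluorescence over baseline F0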
CHO-K1 ctr: counter-screen for KCNQ2 potentiators: effect in parental CHO-K1 cells | shares compounds with KCNQ2 enhance | FluxOR thallium flux fluorescence; zero = vehicle mean+3SD, 100% = vehicle-minus-blank window | activity increase over 3SD of controls, % at 10 µM | 43% of 1,200 active | AID 2282;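 active = signal rise of at least 3 SD above the untreated control mean, in both duplicate wells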;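 also: counter screen of KCNQ2 potentiator hits so any rise reflects channel-independent effects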
KCNQ1 pot spec: tests whether KCNQ2 potentiators also act on human KCNQ1 | activation over 3SD threshold, % at 10 µM | 28% of 1,200 active | AID 2283 | CHO KCNQ1 stable, FluxOR thallium flux fluorescence; beyond 3SD, as % of vehicle-control signal | shares compounds with KCNQ2 enhance;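 active = fluorescence ratio rise of at least 3 SD of vehicle wells above their mean, in both replicate wells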
Target sequence (P51787 whole entry, looked up): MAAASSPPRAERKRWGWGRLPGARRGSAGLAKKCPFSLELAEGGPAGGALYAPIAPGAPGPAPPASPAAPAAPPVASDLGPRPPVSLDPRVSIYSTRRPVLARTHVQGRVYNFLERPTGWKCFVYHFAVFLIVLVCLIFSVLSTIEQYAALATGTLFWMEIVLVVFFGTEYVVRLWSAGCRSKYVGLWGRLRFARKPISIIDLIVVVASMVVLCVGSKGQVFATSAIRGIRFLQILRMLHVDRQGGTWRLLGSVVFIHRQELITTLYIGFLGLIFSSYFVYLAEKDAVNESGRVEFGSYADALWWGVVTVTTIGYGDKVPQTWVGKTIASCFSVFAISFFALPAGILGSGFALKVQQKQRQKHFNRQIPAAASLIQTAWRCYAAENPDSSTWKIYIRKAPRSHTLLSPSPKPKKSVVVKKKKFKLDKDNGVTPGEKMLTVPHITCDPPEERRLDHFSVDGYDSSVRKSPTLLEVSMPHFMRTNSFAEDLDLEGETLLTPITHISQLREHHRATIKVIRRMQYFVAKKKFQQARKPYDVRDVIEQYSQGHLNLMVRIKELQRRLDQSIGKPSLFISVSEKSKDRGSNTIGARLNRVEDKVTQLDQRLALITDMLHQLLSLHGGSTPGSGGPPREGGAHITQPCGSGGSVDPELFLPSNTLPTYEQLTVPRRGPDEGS
KCNQ2 pot confirm: confirmation of rat KCNQ2 potassium channel potentiators. shares compounds with KCNQ2 enhance. CHO-KCNQ2 cells, FluxOR thallium flux fluorescence. potentiation, less the hit threshold, % at 10 µM. 68% of 1,200 active;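 active = fluorescence ratio rising 3 SD or more over the vehicle control mean in both replicates, plus primary screen hit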;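 also: peak minus minimum thallium fluorescence divided by baseline after K/Tl stimulus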
Kir21 spec: selectivity of KCNQ2 potentiators: effect on mouse Kir2.1; shares compounds with KCNQ2 enhance; HEK293 Kir2.1, FluxOR thallium flux fluorescence; activity over 3SD threshold, % at 10 µM; 2% of 1,200 active; AID 2345;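 active = fluorescence ratio rise of at least 3 SD above the vehicle-control mean, seen in both replicates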
KCNQ2 W236L MoA: rat KCNQ2 W236L mutant potentiation by KCNQ2 potentiators. shares compounds with KCNQ2 enhance. current increase over 3SD of negative controls (%), active compounds read high, % at 25 µM. AID 2558. 10% of 940 active. CHO KCNQ2-W236L, automated patch clamp current;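 active = current increase at least 3 SD of the untreated controls above them in both duplicate recordings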
A number is an active result. Hits are enriched below; roughly 1.6% of the tested compounds scored in any of these assays.

`CCOc1ccc(/C=C/C(=O)Nc2ccc3[nH]c(=O)[nH]c3c2)cc1` gave KCNQ2 enhance inactive and KCNQ2 block inactive.
Cc1cc(C)c2ccc3c(C)c(C)nc3c2[nH]1 was read as KCNQ2 block inactive.
For Cc1cccc(C(=O)CC(=O)c2cc(Cl)ccc2O)c1 the results were KCNQ2 enhance inactive and KCNQ2 block inactive.
Cc1ccc(NC(=S)NCCc2ccccc2)c(C)c1 was read as KCNQ2 block inactive.
`CCN(CCCNC(=O)COc1cc(=O)n(C)c2ccccc12)c1cccc(C)c1` gave KCNQ2 block inactive, Kir21 conf inh 60.0% and HEK293 Tl flux inactive.
Screening CCc1nnc(SCC(=O)Nc2ccccc2Cl)nc1CC returned KCNQ2 block inactive.
`COc1cccc(CC(=O)Nc2ccc3c(c2)CCC3)c1` gave KCNQ2 enhance 6.03, KCNQ2 block inactive, Kir21 conf inh inactive, HEK293 Tl flux inactive, CHO-K1 ctr inactive, KCNQ1 pot spec inactive, KCNQ2 pot confirm 12.3, Kir21 spec inactive and KCNQ2 W236L MoA inactive.
Screening N#C/C(=C\c1cccc(Oc2ccccc2)c1)C(=O)N1CCOCC1 returned KCNQ2 enhance inactive, KCNQ2 block -6.4, Kir21 conf inh 36% and HEK293 Tl flux inactive.
For CO/N=C(/CS(=O)c1ccc(Br)cc1)c1ccc(OC)cc1 (stereo not given) the results were KCNQ2 block inactive, Kir21 conf inh 50% and HEK293 Tl flux inactive.
For COc1ccc(CCN2CCCC(CN(C)Cc3cc(OC)ccc3OC)C2)cc1 (stereo not given) the results were KCNQ2 enhance inactive and KCNQ2 block inactive.
COc1ccccc1NC(=O)c1ccc2c(c1)N(CC#N)C(=O)C(C)(C)O2 was read as KCNQ2 enhance inactive and KCNQ2 block inactive.
For Cc1ccc(NC(=O)C(Nc2ccccc2)c2ccccc2)cc1 (stereo not given) the results were KCNQ2 block inactive.
Screening Clc1ncnc2scc(-c3ccccc3)c12 returned KCNQ2 enhance inactive and KCNQ2 block inactive.
`CCOc1cc(CNCc2ccncc2)cc(Br)c1OCc1ccccc1F` gave KCNQ2 block inactive, Kir21 conf inh 52.5% and HEK293 Tl flux inactive.
CC(C)n1cc(CN2CCN(CCc3ccccc3)C(CCO)C2)cn1 (stereo not given) was read as KCNQ2 block inactive.
Cc1ccc(O)c(/C=N/NC(=O)Cc2ccc(Cl)cc2)c1 was read as KCNQ2 enhance 5.34, KCNQ2 block inactive, Kir21 conf inh inactive, HEK293 Tl flux inactive, CHO-K1 ctr inactive, KCNQ1 pot spec 42.8, KCNQ2 pot confirm inactive and Kir21 spec inactive.
Screening CSc1nnc(NC(=O)c2nc(S(=O)(=O)Cc3ccccc3)ncc2Cl)s1 returned KCNQ2 enhance 14, KCNQ2 block inactive, Kir21 conf inh inactive, HEK293 Tl flux inactive, CHO-K1 ctr 23, KCNQ1 pot spec 18, KCNQ2 pot confirm 83, Kir21 spec inactive and KCNQ2 W236L MoA 32%.
O=C(CNS(=O)(=O)c1ccc(Br)s1)N1CCN(c2ccc(F)cc2)CC1 was read as KCNQ2 block inactive.
For CN1CCN(CC(O)COc2ccc(Cl)cc2)CC1 (stereo not given) the results were KCNQ2 enhance inactive and KCNQ2 block inactive.
`O=Cc1cc2ccccc2nc1SCCCF` gave KCNQ2 enhance inactive and KCNQ2 block inactive.
`O=c1[nH]cc(N2CCCCCC2)c(=O)[nH]1` gave KCNQ2 block inactive.
Screening c1ccc(CN2CCC(=NNc3nc4ccccc4[nH]3)CC2)cc1 returned KCNQ2 enhance inactive and KCNQ2 block inactive.
`CC(NC(=O)c1ccc(F)cc1)C1CC2CCC1C2` (stereo not given) gave KCNQ2 block inactive.
COc1ccc(CC(=O)NCc2nnc(SCCOc3ccccc3)n2C)cc1 was read as KCNQ2 block inactive.
Screening CCOC(=O)CSc1nnc(-c2cc(OC)c(OC)c(OC)c2)o1 returned KCNQ2 enhance inactive and KCNQ2 block inactive.
`CN1C(=O)/C(=C/c2cc(C(C)(C)C)c(O)c(C(C)(C)C)c2)NC1=S` gave KCNQ2 block inactive.
For N#Cc1c(N2CCOCC2)nc(N2CCCCC2)c2c1CCN(C1CCCCC1)C2 the results were KCNQ2 enhance 11, KCNQ2 block inactive, Kir21 conf inh inactive, HEK293 Tl flux inactive, CHO-K1 ctr inactive, KCNQ1 pot spec 10, KCNQ2 pot confirm 16, Kir21 spec inactive and KCNQ2 W236L MoA inactive.
Cc1ccc(CNCCC2=CCCCC2)cc1 was read as KCNQ2 enhance inactive, KCNQ2 block inactive, Kir21 conf inh 37.5% and HEK293 Tl flux 68.5%.
O=C(Nc1n[nH]c(=S)s1)c1ccc2ccccc2c1 was read as KCNQ2 enhance 6.5, KCNQ2 block inactive, Kir21 conf inh inactive, HEK293 Tl flux 222%, CHO-K1 ctr inactive, KCNQ1 pot spec 16, KCNQ2 pot confirm 8.2, Kir21 spec inactive and KCNQ2 W236L MoA 18%.
CC(OC(=O)[C@H](C)NC(=O)c1ccccc1Cl)C(=O)NCc1ccc2c(c1)OCO2 (stereo not given in full) was read as KCNQ2 enhance inactive and KCNQ2 block inactive.
Screening Cc1cc(C)c(C)c(S(=O)(=O)NCc2ccco2)c1C returned KCNQ2 block inactive, Kir21 conf inh 54% and HEK293 Tl flux inactive.
`O=C(CCCn1ncn2c(cc3occc32)c1=O)NCc1ccccc1F` gave KCNQ2 block inactive.
O=C(CCN1CCC(c2ccc(Cl)s2)=N1)c1ccc(Cl)s1 was read as KCNQ2 enhance inactive and KCNQ2 block inactive.
